According to paper PMC5540273 (PLoS ONE, 2017):
Several values for one entry are separate records, joined by “and”; a condition that tells them apart may be missing. Identical values can stand only once. Like-named read-outs stand apart in the source and are kept apart here.

Tests used:
LYN = conditions: concentration: 1 μM, replicates: in singlicate; n = 1
LZK = system: T1, LZK; conditions: concentration: 1 μM, replicates: in singlicate; n = 1
T1 construct: gene MAP3K13

MAK = conditions: n = 1
MAP3K15 = conditions: n = 1
MAP3K1 = conditions: n = 1
MAP3K2 = conditions: n = 1
MAP3K3 = conditions: concentration: 1 μM, replicates: in singlicate; n = 1
MAP3K4 = conditions: n = 1
MAP4K2 = conditions: concentration: 1 μM, replicates: in singlicate; n = 1
MAP4K3 = conditions: n = 1
[1] = concentration: 1 μM, replicates: in singlicate
[2] = concentration: 1 μM,replicates: in singlicate, 1 µM
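Note: KINOMEscan kinase panel screen.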

| SMILES | %Inh (LYN) | %Inh (LZK) | %Inh (MAK; [1]) | %Inh (MAP3K15; [1]) | %Inh (MAP3K1; [1]) | %Inh (MAP3K2; [1]) | %Inh (MAP3K3) | %Inh (MAP3K4; [1]) | %Inh (MAP4K2) | %Inh (MAP4K3; [1]) | %Inh (MAK; [2]) | %Inh (MAP3K15; [2]) | %Inh (MAP3K1; [2]) | %Inh (MAP3K2; [2]) | %Inh (MAP3K4; [2]) | %Inh (MAP4K3; [2]) |
| --- | --- | --- | --- | --- | --- | --- | --- | --- | --- | --- | --- | --- | --- | --- | --- | --- |
| COc1ccccc1-c1ccc2c(NC(=O)C3CC3)n[nH]c2n1 [SB-711239] | 18% | 24% | 23% | 0% | 0% | 0% | 0% | 32% | 0% | 0% | – | – | – | – | – | – |
| Cc1ccc(NC(=O)Nc2cccc(Cl)c2)cc1-c1ccc(C(=O)Nc2ccncc2)cc1 [GSK1398468] | 0% | 0% | 19% | 0% | 0% | 0% | 0% | 7% | 0% | 0% | – | – | – | – | – | – |
| O=C(O)COc1ncnc2cc(-c3ccc4[nH]ncc4c3)sc12 | 0% | 39% | 2% | 53% | 22% | 13% | 9% | 4% | 1% | 0% | – | – | – | – | – | – |
| O=c1cc(N2CCOCC2)nc2n(Cc3cccc(Cl)c3Cl)ccn12 [GSK2286295] | 97.8% | 0% | 78% | 0% | 6% | 0% | 0% | 25% | 0% | 0% | – | – | – | – | – | – |
| CN1C(=O)C(Nc2ccc(Cl)c(C(=O)O)c2)=C(c2ccc(Cl)cc2)C1=O [SB-404290] | 0% | 0% | 0% | 45% | 16% | 21% | 12% | 9% | 21% | 0% | – | – | – | – | – | – |
| CC(C)(C)c1ccc(C(=O)Nc2cn3cc(Cl)ccc3n2)cc1 | 8% | 0% | 15% | 1% | 0% | 45% | 0% | 0% | 0% | 0% | – | – | – | – | – | – |
| Cc1ccc(C(=O)Nc2ccc(Nc3ccnc4cc(-c5ccccn5)ccc34)cc2O)cc1.Cl [GW440146] | 44% | 10% | 25% | 21% | 3% | 0% | 0% | 25% | 0% | 0% | – | – | – | – | – | – |
| CCn1c(-c2ccccn2)nc2cnccc21 [SB-736398] | 0% | 11% | 11% | 2% | 8% | 3% | 0% | 19% | 0% | 0% | – | – | – | – | – | – |
| COc1cc(Nc2nccc(N3CCC(NC(=O)Nc4cc(C)ccc4C)C3)n2)cc(OC)c1OC (stereo not drawn) [GSK1379762] | 6% | 0% | 54% | 17% | 16% | 0% | 0% | 12% | 0% | 0% | – | – | – | – | – | – |
| Cc1cc(NCC(c2ccccc2)c2ccccc2)nc(NCc2ccc(C(F)(F)F)cc2)n1 [GW497681] | 0% | 11% | 17% | 0% | 0% | 0% | 0% | 22% | 0% | 0% | – | – | – | – | – | – |
| CSc1nn2c(=O)cc(N3CCOCC3)nc2n1Cc1cccc(C(F)(F)F)c1C [GSK2363608] | 0% | 0% | – | – | – | – | 0% | – | 0% | – | 24% and 15% | 5% and 0% | 12% and 6% | 10% and 13% | 18% and 30% | 0% and 10% |
| Cc1ccc(NC(=O)Nc2cc(C(C)(C)C)nn2-c2ccccc2)cc1 [GSK1014915] | 0% | 0% | 10% | 16% | 17% | 17% | 0% | 3% | 0% | 10% | – | – | – | – | – | – |
| CS(=O)(=O)c1ccc(-c2nc3n(c2-c2ccncc2)CCC3)cc1 [SKF-105942] | 3% | 0% | 25% | 0% | 0% | 3% | 0% | 35% | 0% | 2% | – | – | – | – | – | – |
| Cc1nnc(-c2ccc3occ(-c4ccc(S(C)=O)cc4)c3c2)[nH]1 (stereo not drawn) | 18% | 0% | 0% | 10% | 24% | 1% | 0% | 2% | 0% | 11% | – | – | – | – | – | – |
| Cc1cccc(-c2cc(Nc3ccncc3)c3ccccc3n2)n1 [GSK223675] | 0% | 0% | 22% | 0% | 5% | 0% | 0% | 21% | 0% | 0% | – | – | – | – | – | – |
| Cn1ccc2ncnc(Oc3ccc(Nc4nc5ccccc5[nH]4)cc3)c21 | 0% | 0% | 5% | 0% | 0% | 0% | 0% | 0% | 0% | 9% | – | – | – | – | – | – |
| Clc1cc(Cl)cc(Nc2ccnc(Nc3cc(Cl)cc(Cl)c3)n2)c1 [GSK175726] | 23% | 0% | 25% | 0% | 0% | 0% | 0% | 0% | 0% | 0% | – | – | – | – | – | – |
| C[C@@H]1CCCCN1c1cc(-c2ccc3c(N)n[nH]c3c2)nc(N)n1 [GSK2258759] | 0% | 0% | 22% | 0% | 0% | 0% | 0% | 0% | 0% | 1% | – | – | – | – | – | – |
